Data as given in PubChem BioAssay (Tox21).
Results filed as inconclusive are left out. Entries that show only a call come without a potency. Calls of active or inactive are those of the source. Calls follow the shape of the full dose curve.

Biological target: Beta-2 adrenergic receptor (Homo sapiens) (UniProt P07550)
Assay: Adrenergic beta2 receptor (ADRB2) small molecule antagonists, cell-based qHTS assay (AID 1963592); also: nearly all actives have a fitted effect of over 50% in size
Details: CHO-ADRB2 cells, isoproterenol-stimulated cAMP HTRF ratio, 0.5 h; series mostly up to 92.4 µM
Text: U.S. Tox21 Program National Center for Advancing Translational Sciences [NCATS] Division of Preclinical Innovation [DPI] U.S. Environmental Protection Agency [EPA] National Institutes of Environmental Health Sciences [NIEHS] National Toxicology Program [NTP] U.S. Food and Drug Administration [FDA] Tox21 Assay Overview: Beta adrenergic receptors (Beta-ARs) belong to the G-protein coupled receptor (GPCR) superfamily, includes three subtypes - beta1, beta2, and beta3. Beta1-AR is the predominant receptor subtype expressed in the heart, and beta2-AR is expressed in the kidney, lung, blood vessel and in the heart, and beta3 is found in the adipocytes. Beta1 and 2 ARs couple to Gs protein and elevate cyclic adenosine mono phosphate (cAMP), which activates protein kinase A and leads to the downstream signaling responsible for the physiological actions. Beta-AR agonists or antagonists are the most prescribed therapeutic agents for heart failure and asthma, and these were one of the first target receptors for the rational drug design. Tox21 10K compound library was screened using the cAMP-Gs dynamic assay (Cisbio Bioassays, Shelton, CT) to identify agonists/antagonists of the Gs-coupled human adrenergic, beta2 receptor (ADRB2) in the CHO-ADRB2 cell line (Codex BioSolutions, Inc. Gaithersburg, MD), which stably over-expresses ADRB2. The principle of cAMP-Gs dynamic assay is based on HTRF technology, which facilitates the fluorescence resonance energy transfer (FRET) between donor Europium cryptate and acceptor d2-labeled cAMP. The cAMP generated within cells competes with the red acceptor, d2-labled cAMP, for binding to the monoclonal anti-cAMP-cryptate (Europium donor). An increase in intracellular cAMP leads to the disruption of FRET signal, and the signal is inversely proportional to the cAMP concentration. Propranolol HCl (Sigma-Aldrich, St. Louis, MO) was used as a positive control in the screening.
Tox21 Assay Protocol Summary: CHO-ADRB2 cells were dispensed at 1,000/well in 4uL assay medium into white/solid 1536-well plates (Greiner Bio-One North America Inc., Monroe, NC) using a Multidrop Combi dispenser (ThermoFisher Scientific, Waltham, MA). The assay plates were incubated at 37C and 5% CO2 for an overnight (18-20hr). Then positive control and test compounds dissolved in DMSO were transferred to the assay plates at 23nL using a Pintool station (Wako, San Diego, CA). Following the compound and positive control transfer, 1uL agonist-stimulation mix containing 1nM Isoproterenol HCl, 100uM IBMX and 25uM Ro-20-1724 was added to each well of the assay plates using BioRAPTR Flying Reagent Dispenser (FRD, Beckman Coulter, Brea, CA). The assay plates were incubated at room temperature for 0.5hr. Then 2.5ul each d2-labled cAMP and anti-cAMP-cryptate solutions were added separately to each well of the assay plates using an FRD and the assay plates were incubated at room temperature for 1hr. The fluorescence signal was measured at two different wavelengths (665nm and 615nm) using an Envision plate reader (Perkin Elmer, Shelton, CT). Data were expressed as the ratio of 665 nm/615 nm.

Chain of Beta-2 adrenergic receptor (Homo sapiens) (P07550 whole entry, looked up): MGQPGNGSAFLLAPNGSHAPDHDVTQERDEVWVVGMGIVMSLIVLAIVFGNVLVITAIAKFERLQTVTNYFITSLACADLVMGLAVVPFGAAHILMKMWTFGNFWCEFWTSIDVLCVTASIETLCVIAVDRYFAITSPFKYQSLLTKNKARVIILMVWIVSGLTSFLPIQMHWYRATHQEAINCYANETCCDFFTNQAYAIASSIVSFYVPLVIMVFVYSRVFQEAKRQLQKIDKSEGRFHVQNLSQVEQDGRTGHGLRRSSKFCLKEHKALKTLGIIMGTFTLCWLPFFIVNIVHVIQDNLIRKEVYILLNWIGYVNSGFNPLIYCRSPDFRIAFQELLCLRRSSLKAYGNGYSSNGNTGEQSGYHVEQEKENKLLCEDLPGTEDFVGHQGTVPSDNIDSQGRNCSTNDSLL

Row | Structure (SMILES) | Potency
1 | CCC(C)(C)c1ccc(O)c(C(C)(C)CC)c1 | inactive
2 | CCC(C)n1c(=O)[nH]c(C)c(Br)c1=O (stereo not given) | inactive
3 | CCCC(C)(COC(N)=O)COC(N)=O | inactive
4 | O=S(=O)(c1ccc(O)cc1)c1ccc(O)cc1 | inactive
5 | COCC(=O)N(c1c(C)cccc1C)[C@H](C)C(=O)OC | inactive
6 | CCCN(CCOc1c(Cl)cc(Cl)cc1Cl)C(=O)n1ccnc1 | inactive
7 | CC[N+]1(C)CCCC1 | inactive
8 | Cc1ccc(N)c(N)c1 | inactive
9 | Cc1cccc(C#N)c1 | inactive
10 | CCOS(C)(=O)=O | inactive
11 | [Cl-].[Cl-].[Cl-].[Fe+3] | inactive
12 | CCCC[N+]1(C)CCCCC1 | inactive
13 | CCC[CH2][Sn]([Cl])([Cl])[CH2]CCC | inactive
14 | CN(C)C(=O)Cl | inactive
15 | Cc1ccc(CCl)cc1 | inactive
16 | CCN(CC)C1CCCCC1 | inactive
17 | O=c1nc(O)n(Cl)c(=O)n1Cl | inactive
18 | CC1OC(C)OC(C)O1 (stereo not given) | inactive
19 | O=[N+]([O-])c1ccccc1 | inactive
20 | C=CC#N | inactive

Row | Structure (SMILES) | Potency
21 | Nc1cnn(-c2ccccc2)c(=O)c1Cl | inactive
22 | CCOP(=O)(CN(CCO)CCO)OCC | inactive
23 | COP(=O)(OC)OC=C(Cl)Cl | inactive
24 | O=C(O)C(F)(F)C(F)(F)C(F)(F)C(F)(F)C(F)(F)C(F)(F)F | inactive
25 | Nc1ccc2ccccc2c1 | inactive
26 | CCCCCc1cc(O)cc(O)c1 | inactive
27 | CNC(=O)Oc1cccc2c1OC(C)(C)O2 | inactive
28 | O=C(Cc1ccccc1)c1ccccc1 | inactive
29 | N#CCNCC#N | inactive
30 | CN(C)[C@@H]1C(=O)C(C(N)=O)=C(O)[C@@]2(O)C(=O)C3=C(O)c4c(O)cccc4[C@@](C)(O)[C@H]3[C@H](O)[C@@H]12 | inactive
31 | Nc1ncn[nH]1 | inactive
32 | COc1ccc2c3c1O[C@H]1[C@@H](O)C=C[C@H]4[C@@H](C2)N(C)CC[C@@]341 | inactive
33 | NC(=S)Nc1ccccc1 | inactive
34 | Nn1cnnc1 | inactive
35 | CC(=[OH+])/C=C(/C)[O-].CC(=[OH+])/C=C(\C)[O-].CC(=[OH+])/C=C(\C)[O-].[Al] | inactive
36 | CN(C)CCc1ccc(O)cc1 | inactive
37 | CCCC[n+]1cccc(C)c1 | inactive
38 | Cc1[nH]c(=O)n(C(C)(C)C)c(=O)c1Cl | inactive
39 | COP(=O)(OC)OC | inactive
40 | CNC(=O)Oc1cccc2c1OC(C)(C)C2 | inactive
